Assay [1] addresses Glucocorticoid receptor (Homo sapiens) (UniProt P04150). Description: ATG_GR_TRANS: Attagene TRANS-FACTORIAL HepG2 Assay for human Glucocorticoid Receptor (GR) (AID 2282978; active means hit-call score of the fitted dose curve at least 0.9, where 1 is the maximum;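 further: activators score as hits since higher reporter transcript over DMSO is fitted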). The following applies: HepG2 Attagene TRANS GR reporter, mRNA transcription. A digest of the protocol:
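HepG2 cells transiently transfected with GAL4-UAS reporter units and exogenous GR-Gal4 chimera, dosed 24 h. Reporter mRNA by RT-PCR, FAM labeling, HpaI digest and capillary electrophoresis; gain-of-signal fit versus DMSO.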

Assay [2] concerns the target Oxysterols receptor LXR-beta (Homo sapiens) (UniProt P55055). Put plainly: ATG_LXRb_TRANS: Attagene TRANS-FACTORIAL HepG2 Assay for human Liver X Receptor beta (LXRb) (AID 2282981; active means hit-call score of the fitted dose curve at least 0.9, where 1 is the maximum). The following applies: HepG2 Attagene TRANS GAL4-LXRb reporter, mRNA. A digest of the protocol:
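Gain-of-signal mRNA reporter endpoint, DMSO as negative control. Transiently transfected HepG2 cells carrying the NR-Gal4 chimera and GAL4-UAS reporter units were treated 24 h; transcripts quantified by RT-PCR and capillary electrophoresis fluorescence.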

Assay [3] can be described thus: ATG_M_06_TRANS: Attagene TRANS-FACTORIAL HepG2 Assay for M06 Transcription Factor (Internal Marker) (AID 2282983; active means hit-call score of the fitted dose curve at least 0.9, where 1 is the maximum). The conditions noted are these: HepG2 Attagene TRANS M06 internal marker reporter. A digest of the protocol:
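Measured by capillary electrophoresis of fluorescently labelled RT-PCR products, this endpoint reflects reporter mRNA in HepG2 cells harbouring exogenous NR-GAL4 reporter constructs after 24 h exposure, with DMSO as baseline.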

Assay [4] deals with Nuclear receptor subfamily 4 group A member 2 (Homo sapiens) (UniProt P43354). Description: ATG_NURR1_TRANS: Attagene TRANS-FACTORIAL HepG2 Assay for human Nuclear Receptor Related Protein 1 (NURR1) (AID 2282985; active means hit-call score of the fitted dose curve at least 0.9, where 1 is the maximum). The following applies: HepG2 Attagene TRANS reporter, mRNA readout. A digest of the protocol: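 HepG2 / transient MRTU transfection / 24 h compound exposure / RT-PCR + CE fluorescence of reporter mRNA / gain-of-signal vs DMSO.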

Assay [5] has as its target Transcriptional activator Myb (Homo sapiens) (UniProt P10242). Description: ATG_Myb_CIS: Attagene CIS-FACTORIAL HepG2 Assay for human Myeloblastosis (Myb) Proto-Oncogene Transcription Factor (AID 2282986). The conditions noted are these: HepG2 Attagene CIS-FACTORIAL Myb reporter transcription; actives raise or lower the signal. A digest of the protocol:
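Transiently transfected HepG2 cells carrying a multiplexed cis-promoter reporter set report endogenous Myb activity after 24 h compound exposure. Reporter mRNA is read by RT-PCR with capillary electrophoresis of fluorescent products, fitted bidirectionally against DMSO.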

The target of assay [6] is Nuclear respiratory factor 1 (Homo sapiens) (UniProt Q16656). Description: ATG_NRF1_CIS: Attagene CIS-FACTORIAL HepG2 Assay for human Nuclear Respiratory Factor 1 (NRF1) Orphan Gene (AID 2282987). The following applies: HepG2 NRF1 cis-element reporter, Attagene multiplex; actives raise or lower the signal. A digest of the protocol:
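HepG2 cells transiently transfected with multiple cis-regulated reporter units, exposed 24 h. Reporter mRNAs measured by RT-PCR, fluorescent labelling, HpaI digestion and capillary electrophoresis; bidirectional fitting against DMSO.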

A short description of assay [7]: ATG_NFI_CIS: Attagene CIS-FACTORIAL HepG2 Assay for human Nuclear Factor I (NFI) (AID 2282989). The following applies: HepG2 cis-regulatory reporter, NFI response element transcription; actives raise or lower the signal. A digest of the protocol:
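Read-out: reporter mRNA via RT-PCR plus capillary electrophoresis with fluorescence detection. Transiently transfected HepG2 (endogenous TF activity on cis promoters), 24 h compound exposure; gain or loss of signal fitted against DMSO.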

In assay [8] the target is Myc proto-oncogene protein (Homo sapiens) (UniProt P01106). Put plainly: ATG_Myc_CIS: Attagene CIS-FACTORIAL HepG2 Assay for human Myelocytomatosis (Myc) Proto-Oncogene Transcription Factor (AID 2282990). The following applies: HepG2, Attagene cis-reporter transcription factor activity; actives raise or lower the signal. A digest of the protocol: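 Read-out: fluorescent reporter mRNA fragments resolved by capillary electrophoresis after RT-PCR. Human HepG2 liver cells carried transfected cis-element reporter units and were dosed for 24 h. Gain or loss of signal fitted relative to DMSO baseline.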

Assay [9] can be described thus: ATG_NF_kB_CIS: Attagene CIS-FACTORIAL HepG2 Assay for human Nuclear Factor Kappa B (NF-kB) (AID 2282991). The following applies: HepG2 Attagene cis-factorial NF-kB reporter mRNA; actives raise or lower the signal. A digest of the protocol: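 HepG2 cells transfected with cis-promoter-driven reporter units, so endogenous transcription factor activity is measured. Reporter mRNA quantified 24 h after dosing by RT-PCR and capillary electrophoresis, with bidirectional fitting against DMSO.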

Assay [10] is described as follows: ATG_NRF2_ARE_CIS: Attagene CIS-FACTORIAL HepG2 Assay for human Nuclear Factor Erythroid 2 Related Factor 2 (NFR2) response to Antioxidant Response Elements (ARE) (AID 2282992).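 On AC50: reporter mRNA level measured by RT-PCR and capillary electrophoresis fluorescence.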 The following applies: HepG2 Attagene ARE/NRF2 reporter, transcription factor activity; actives raise or lower the signal. A digest of the protocol: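 Cis-factorial assay: transfected HepG2 reporter library, 24 h dosing, mRNA readout via RT-PCR/CE; DMSO-referenced bidirectional analysis.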

The nature of assay [11]: ATG_Oct_MLP_CIS: Attagene CIS-FACTORIAL HepG2 Assay for human Octamer-Binding Transcription Factor (Oct) (AID 2282993). The conditions noted are these: HepG2 Attagene cis-factorial Oct reporter, mRNA; actives raise or lower the signal. A digest of the protocol: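 Read-out: reporter mRNA via RT-PCR plus capillary electrophoresis of 6-FAM-labelled fragments. Transiently transfected HepG2, 24 h exposure, endogenous TF activity on cis elements. Gain or loss of signal fitted relative to DMSO.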

The target in assay [12] is Cellular tumor antigen p53 (Homo sapiens) (UniProt P04637). Put plainly: ATG_p53_CIS: Attagene CIS-FACTORIAL HepG2 Assay for human p53 Transcription Factor (AID 2282994). The following applies: HepG2 p53 cis-element reporter, Attagene mRNA; actives raise or lower the signal. A digest of the protocol:
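Using HepG2 hepatoma cells carrying cis-acting multiplexed reporters, mRNA induction is detected after a 24 h exposure. Gain- and loss-of-signal responses are fitted relative to DMSO-treated cells.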

The nature of assay [13]: BSK_3C_TissueFactor: BioMAP Diversity Plus: 3C Assay for Tissue Factor Biomarker Activity (AID 2282997). The following applies: BioMAP 3C HUVEC, tissue factor biomarker readout; actives raise or lower the signal. A digest of the protocol: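 Values derive from bidirectional curve fitting against DMSO of Tissue Factor ELISA signals, taken 24 h after dosing primary human umbilical vein endothelial cells.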

Assay [14] can be described thus: BSK_3C_uPAR: BioMAP Diversity Plus: 3C Assay for Urokinase-type plasminogen activator receptor (uPAR) Biomarker Activity (AID 2282998). The following applies: BioMAP 3C HUVEC, uPAR biomarker ELISA; actives raise or lower the signal. A digest of the protocol:
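HUVEC primary cells; 24 h post-dose; uPAR by ELISA; gain or loss of signal fitted bidirectionally vs DMSO baseline.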

The target of assay [15] is Oxysterols receptor LXR-alpha (Homo sapiens) (UniProt Q13133). Description: ATG_LXRa_TRANS: Attagene TRANS-FACTORIAL HepG2 Assay for human Liver X Receptor alpha (LXRa) (AID 2282980; active means hit-call score of the fitted dose curve at least 0.9, where 1 is the maximum). The following applies: HepG2 Attagene TRANS reporter, LXRa transactivation. A digest of the protocol: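 Transient HepG2 transfectants, 24 h dosing, RT-PCR/CE mRNA reporter quantitation; gain-of-signal vs DMSO.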

The nature of assay [16]: ATG_M_32_TRANS: Attagene TRANS-FACTORIAL HepG2 Assay for M32 Transcription Factor (Internal Marker) (AID 2282984; active means hit-call score of the fitted dose curve at least 0.9, where 1 is the maximum;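 further: transcript level of a background control reporter unit measured by RT-PCR and capillary electrophoresis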). The following applies: HepG2 Attagene TRANS M32 internal marker reporter. A digest of the protocol:
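Capillary electrophoresis of 6-FAM-labelled reporter fragments gives the signal; data fitted for gain over DMSO negative control. Source: HepG2 cells bearing transient multiple reporter transcription units, 24 h exposure.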

The nature of assay [17]: BSK_3C_VCAM1: BioMAP Diversity Plus: 3C Assay for Vascular cell adhesion molecule 1 (VCAM1) Biomarker Activity (AID 2282999). The conditions noted are these: BioMAP 3C HUVEC, VCAM1 ELISA, cytokine-stimulated; actives raise or lower the signal. A digest of the protocol:
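Human umbilical vein endothelial cells (3C system), biomarker read by ELISA 24 h after dosing; bidirectional fit against DMSO baseline. Cytotoxicity tracked by SRB total-protein staining in parallel cultures at biomarker time.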
(In general: An ELISA detects its analyte on a solid surface through an enzyme-linked reagent.)

For assay [18], the target named is Hepatocyte nuclear factor 4-alpha (Homo sapiens) (UniProt P41235). Put plainly: ATG_HNF4a_TRANS: Attagene TRANS-FACTORIAL HepG2 Assay for human Hepatocyte Nuclear Factor 4 alpha (HNF4a) (AID 2282982; active means hit-call score of the fitted dose curve at least 0.9, where 1 is the maximum). The following applies: HepG2 HNF4a transactivation reporter, mRNA readout. A digest of the protocol: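 Gain-of-signal mRNA induction, relative to DMSO vehicle, was read after 24 h compound treatment of HepG2 cells bearing transfected GAL4-UAS reporters. Detection used RT-PCR, 6-FAM primer extension and capillary electrophoresis.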

Assay [19] addresses Bile acid receptor (Homo sapiens) (UniProt Q96RI1). Put plainly: ATG_FXR_TRANS: Attagene TRANS-FACTORIAL HepG2 Assay for Farnesoid X Receptor (FXR) (AID 2282979; active means hit-call score of the fitted dose curve at least 0.9, where 1 is the maximum;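 further: hits raise reporter mRNA above DMSO so AC50 marks FXR activation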). The conditions noted are these: HepG2 Attagene TRANS FXR-GAL4 reporter transcription. A digest of the protocol:
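Chimeric FXR-GAL4 activity in transiently transfected human HepG2 liver cells is scored as induction of reporter mRNA after 24 h of dosing. Detection uses RT-PCR with fluorescent labelling and capillary electrophoresis, with DMSO serving as baseline.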

Each structure is given as a SMILES string. Where “and” joins values, the source holds several entries; their conditions need not be identical. Identical values can stand only once. Inconclusive results are not listed. Calls of active or inactive are those of the source. How the source made its calls, unless noted: active means hit-call score of the fitted dose curve at least 0.9, where 1 is the maximum; inactive means score below 0.9.

Sequence of Cellular tumor antigen p53 (Homo sapiens) (P04637 whole entry, looked up): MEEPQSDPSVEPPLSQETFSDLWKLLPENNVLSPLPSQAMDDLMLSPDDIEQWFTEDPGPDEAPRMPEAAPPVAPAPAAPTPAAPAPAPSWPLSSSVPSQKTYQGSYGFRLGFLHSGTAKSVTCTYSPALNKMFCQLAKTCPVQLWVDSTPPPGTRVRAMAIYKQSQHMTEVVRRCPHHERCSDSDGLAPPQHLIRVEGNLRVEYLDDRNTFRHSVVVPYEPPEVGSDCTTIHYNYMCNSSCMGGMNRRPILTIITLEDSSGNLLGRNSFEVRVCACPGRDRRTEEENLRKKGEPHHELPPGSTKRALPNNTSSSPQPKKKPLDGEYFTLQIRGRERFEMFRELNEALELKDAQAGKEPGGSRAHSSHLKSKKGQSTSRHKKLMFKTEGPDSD
Sequence of Myc proto-oncogene protein (Homo sapiens) (P01106 whole entry, looked up, the tested form may be a part): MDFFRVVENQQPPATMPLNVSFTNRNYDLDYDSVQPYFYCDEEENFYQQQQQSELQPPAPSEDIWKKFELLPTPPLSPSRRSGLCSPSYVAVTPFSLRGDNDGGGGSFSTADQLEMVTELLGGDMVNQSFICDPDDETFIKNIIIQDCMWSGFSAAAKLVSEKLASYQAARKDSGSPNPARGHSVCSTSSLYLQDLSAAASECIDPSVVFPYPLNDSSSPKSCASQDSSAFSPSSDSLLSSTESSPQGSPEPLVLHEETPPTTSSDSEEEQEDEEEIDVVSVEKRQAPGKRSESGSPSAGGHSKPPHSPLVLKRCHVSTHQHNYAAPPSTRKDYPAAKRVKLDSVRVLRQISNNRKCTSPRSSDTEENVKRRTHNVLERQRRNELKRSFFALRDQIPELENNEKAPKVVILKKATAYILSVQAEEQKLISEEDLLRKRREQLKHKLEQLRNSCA
Sequence of Nuclear respiratory factor 1 (Homo sapiens) (Q16656 whole entry, looked up): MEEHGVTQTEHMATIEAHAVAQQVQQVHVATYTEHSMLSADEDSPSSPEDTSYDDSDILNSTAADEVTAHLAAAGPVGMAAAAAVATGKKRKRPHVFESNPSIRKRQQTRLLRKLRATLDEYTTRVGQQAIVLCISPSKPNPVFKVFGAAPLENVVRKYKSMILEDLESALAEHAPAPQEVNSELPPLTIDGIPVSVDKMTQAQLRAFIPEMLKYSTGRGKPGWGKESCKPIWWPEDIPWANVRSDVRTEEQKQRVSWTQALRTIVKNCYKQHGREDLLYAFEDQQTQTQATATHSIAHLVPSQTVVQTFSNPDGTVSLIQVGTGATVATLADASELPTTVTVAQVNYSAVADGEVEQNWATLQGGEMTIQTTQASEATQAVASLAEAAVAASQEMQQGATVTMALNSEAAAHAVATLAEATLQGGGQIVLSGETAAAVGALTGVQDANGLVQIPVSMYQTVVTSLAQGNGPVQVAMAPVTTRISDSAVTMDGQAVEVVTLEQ
Sequence of Hepatocyte nuclear factor 4-alpha (Homo sapiens) (P41235 whole entry, looked up, the tested form may be a part): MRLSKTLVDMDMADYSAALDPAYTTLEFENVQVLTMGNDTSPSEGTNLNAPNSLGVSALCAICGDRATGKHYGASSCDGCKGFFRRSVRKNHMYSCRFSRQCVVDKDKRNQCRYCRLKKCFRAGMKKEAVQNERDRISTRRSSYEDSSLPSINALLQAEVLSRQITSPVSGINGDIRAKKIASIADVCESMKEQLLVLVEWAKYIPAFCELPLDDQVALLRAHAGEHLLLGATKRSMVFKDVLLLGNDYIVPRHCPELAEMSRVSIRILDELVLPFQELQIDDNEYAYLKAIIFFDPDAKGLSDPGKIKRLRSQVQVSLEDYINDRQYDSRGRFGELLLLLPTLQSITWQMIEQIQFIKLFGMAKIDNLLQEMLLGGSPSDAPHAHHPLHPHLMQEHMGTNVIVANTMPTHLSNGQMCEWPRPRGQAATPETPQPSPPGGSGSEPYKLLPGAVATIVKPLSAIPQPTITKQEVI
Sequence of Glucocorticoid receptor (Homo sapiens) (P04150 whole entry, looked up, the tested form may be a part): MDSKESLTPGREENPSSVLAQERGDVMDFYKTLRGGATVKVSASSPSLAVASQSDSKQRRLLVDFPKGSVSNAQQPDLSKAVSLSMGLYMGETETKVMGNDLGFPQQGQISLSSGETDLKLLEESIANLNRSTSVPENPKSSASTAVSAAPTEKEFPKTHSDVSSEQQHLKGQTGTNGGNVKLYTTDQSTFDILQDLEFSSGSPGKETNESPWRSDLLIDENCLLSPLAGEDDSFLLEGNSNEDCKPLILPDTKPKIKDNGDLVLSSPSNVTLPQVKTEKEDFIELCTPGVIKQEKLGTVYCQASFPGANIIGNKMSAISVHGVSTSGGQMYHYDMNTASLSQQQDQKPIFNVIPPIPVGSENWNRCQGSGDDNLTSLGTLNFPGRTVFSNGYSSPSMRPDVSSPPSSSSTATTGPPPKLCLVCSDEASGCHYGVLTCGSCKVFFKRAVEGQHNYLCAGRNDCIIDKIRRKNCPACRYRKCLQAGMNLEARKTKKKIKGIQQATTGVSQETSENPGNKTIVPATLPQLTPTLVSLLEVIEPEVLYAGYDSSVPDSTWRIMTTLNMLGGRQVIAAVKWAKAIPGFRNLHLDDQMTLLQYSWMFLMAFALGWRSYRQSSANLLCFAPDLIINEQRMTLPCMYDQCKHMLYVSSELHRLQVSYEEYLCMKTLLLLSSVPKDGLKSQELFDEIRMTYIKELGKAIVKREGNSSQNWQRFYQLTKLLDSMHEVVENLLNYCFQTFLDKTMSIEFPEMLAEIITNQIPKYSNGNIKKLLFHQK
Sequence of Transcriptional activator Myb (Homo sapiens) (P10242 whole entry, looked up): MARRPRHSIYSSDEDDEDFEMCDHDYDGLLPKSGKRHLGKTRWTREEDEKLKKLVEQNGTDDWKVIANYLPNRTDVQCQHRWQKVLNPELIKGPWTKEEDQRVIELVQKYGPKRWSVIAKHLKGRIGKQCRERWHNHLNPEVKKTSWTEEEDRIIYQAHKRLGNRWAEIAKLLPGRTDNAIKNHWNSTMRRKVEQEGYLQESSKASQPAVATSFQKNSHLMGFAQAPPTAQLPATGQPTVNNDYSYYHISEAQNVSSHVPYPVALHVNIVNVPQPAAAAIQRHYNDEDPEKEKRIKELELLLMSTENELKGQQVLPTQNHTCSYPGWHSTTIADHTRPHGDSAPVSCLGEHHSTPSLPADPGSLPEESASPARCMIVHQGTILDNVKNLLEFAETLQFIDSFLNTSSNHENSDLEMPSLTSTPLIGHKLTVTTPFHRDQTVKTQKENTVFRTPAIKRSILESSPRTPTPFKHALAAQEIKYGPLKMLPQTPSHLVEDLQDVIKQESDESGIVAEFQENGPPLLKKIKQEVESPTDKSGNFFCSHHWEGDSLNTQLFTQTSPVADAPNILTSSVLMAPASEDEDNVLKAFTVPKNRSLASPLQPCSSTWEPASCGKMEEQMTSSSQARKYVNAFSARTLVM
Sequence of Nuclear receptor subfamily 4 group A member 2 (Homo sapiens) (P43354 whole entry, looked up): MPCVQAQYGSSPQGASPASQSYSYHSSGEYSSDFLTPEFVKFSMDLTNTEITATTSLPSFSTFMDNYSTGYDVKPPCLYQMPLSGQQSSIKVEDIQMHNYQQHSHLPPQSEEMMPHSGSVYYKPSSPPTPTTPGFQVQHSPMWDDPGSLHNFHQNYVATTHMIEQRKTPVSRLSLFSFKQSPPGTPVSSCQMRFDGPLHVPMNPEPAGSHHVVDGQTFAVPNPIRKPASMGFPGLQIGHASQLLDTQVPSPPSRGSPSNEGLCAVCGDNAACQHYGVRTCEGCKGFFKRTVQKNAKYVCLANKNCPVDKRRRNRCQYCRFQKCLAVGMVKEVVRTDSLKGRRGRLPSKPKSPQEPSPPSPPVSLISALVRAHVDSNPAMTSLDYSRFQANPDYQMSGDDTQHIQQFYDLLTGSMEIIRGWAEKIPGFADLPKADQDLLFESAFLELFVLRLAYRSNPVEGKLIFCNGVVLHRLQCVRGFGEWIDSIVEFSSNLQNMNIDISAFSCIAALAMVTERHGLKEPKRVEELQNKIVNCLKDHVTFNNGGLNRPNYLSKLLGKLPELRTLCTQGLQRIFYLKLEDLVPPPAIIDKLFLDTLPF
Sequence of Oxysterols receptor LXR-alpha (Homo sapiens) (Q13133 whole entry, looked up): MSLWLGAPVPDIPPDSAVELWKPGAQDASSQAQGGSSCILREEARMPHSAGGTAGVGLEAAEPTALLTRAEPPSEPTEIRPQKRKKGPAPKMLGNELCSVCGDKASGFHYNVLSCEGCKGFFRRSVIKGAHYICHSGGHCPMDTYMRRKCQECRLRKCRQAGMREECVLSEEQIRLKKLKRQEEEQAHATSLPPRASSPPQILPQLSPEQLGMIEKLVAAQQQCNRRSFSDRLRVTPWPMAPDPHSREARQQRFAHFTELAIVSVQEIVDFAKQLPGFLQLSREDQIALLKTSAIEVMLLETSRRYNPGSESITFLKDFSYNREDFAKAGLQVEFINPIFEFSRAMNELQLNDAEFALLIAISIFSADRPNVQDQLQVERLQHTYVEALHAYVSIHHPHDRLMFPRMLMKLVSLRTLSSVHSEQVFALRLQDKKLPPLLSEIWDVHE
Sequence of Oxysterols receptor LXR-beta (Homo sapiens) (P55055 whole entry, looked up, the tested form may be a part): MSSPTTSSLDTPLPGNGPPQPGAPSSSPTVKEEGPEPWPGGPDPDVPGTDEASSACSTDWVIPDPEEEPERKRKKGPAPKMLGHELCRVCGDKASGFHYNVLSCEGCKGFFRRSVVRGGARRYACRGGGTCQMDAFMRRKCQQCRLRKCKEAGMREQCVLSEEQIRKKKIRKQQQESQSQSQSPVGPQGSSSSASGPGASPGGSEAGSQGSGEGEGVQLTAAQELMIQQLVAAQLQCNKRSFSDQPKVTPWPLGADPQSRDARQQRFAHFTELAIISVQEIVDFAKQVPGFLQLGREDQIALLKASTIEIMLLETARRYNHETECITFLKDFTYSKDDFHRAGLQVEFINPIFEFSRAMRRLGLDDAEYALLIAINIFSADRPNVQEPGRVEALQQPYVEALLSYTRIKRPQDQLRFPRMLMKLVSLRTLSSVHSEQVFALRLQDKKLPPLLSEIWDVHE

For `FC(F)(F)C(F)(F)C(F)(F)C(F)(F)C(F)(F)C(F)(F)CC[Si](Cl)(Cl)Cl`, the result in assay [1], in assay [2], in assay [3], in assay [4], in assay [5] and in [6] was inactive. For the same molecule, the molecule was classed as inactive in [7], in assay [8], in assay [9], in assay [10], in assay [11] and in assay [12]. Besides, the result in [13] and in assay [14] was inactive.
Consider `NCC(F)(F)C(F)(F)C(F)(F)C(F)(F)C(F)(F)C(F)(F)C(F)(F)C(F)(F)F`, for which the call in assay [1], in [15], in assay [3], in assay [16], in assay [4] and in assay [5] was inactive. Moreover, the molecule was classed as inactive in assay [6], in assay [7], in assay [8], in [9], in assay [10] and in [12]. Moreover, the outcome in assay [13], in [14] and in assay [17] was inactive.
As to `CCN=C1C=CC(=C(c2ccc(N(CC)CC)cc2)c2ccc(N(CC)CC)cc2)c2ccccc21`, the molecule was classed as inactive in [1], in assay [18], in assay [5], in assay [7], in assay [8] and in assay [9]. For the same molecule, the AC50 (in general, the midpoint of the concentration-response curve, whichever way the signal moves) was 1040 nM (active) in [6]; 81.1 nM (active) in assay [10]; 566 nM (active) in [11]; 917 nM (active) in assay [12]; 1.96 µM (active) and 1.79 µM (active) in [13]; 3.95 µM (active) and 1.39 µM (active) in assay [14].
As for `O=C1OC(=O)c2ccc3c4c(ccc1c24)C(=O)OC3=O`, the outcome in assay [19], in assay [15], in assay [18], in assay [3], in assay [16] and in [5] was inactive. Further, the call in [6], in assay [7], in assay [8], in assay [9], in [10] and in [11] was inactive.
Turning to `CC(C)(C)C(=O)C1C(=O)c2ccccc2C1=O`, the molecule was called inactive in [15], in assay [2], in assay [18], in assay [3], in assay [16] and in assay [4]. In addition, the outcome in assay [5], in assay [6], in assay [7], in assay [8], in assay [9] and in assay [12] was inactive. In addition, the results for the AC50 in assay [10] and in assay [11] were 31500 nM (active) and 63100 nM (active), respectively.
On to `COCCC(=O)OC`, for which the molecule was called inactive in assay [15], in assay [18], in assay [16], in [5], in assay [6] and in [7]. For the same molecule, the outcome in assay [8], in [9] and in [10] was inactive.

The values are drawn from PubChem BioAssay (EPA / NIEHS).
